Compound activity from PubChem.
KB-3-1 tox = KB-3-1 parental cell cytotoxicity. KB-3-1 viability, CellTiter-Glo ATP luminescence, 72 h. actives 1.4% (n = 400,000). Potency, µM (titrated, usually from 46.1 µM), actives largely listed as cytotoxic. AID 1347075; further: on the % scale 0 is the no-effect control and ±100 the full control effect; nearly all actives have a fitted effect of over 60% in size
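Luminescent ATP read-out (CellTiter-Glo) measures survival of drug-naive KB-3-1 cells after 72 h compound exposure at 37 °C. Titration series was screened from lowest to highest concentration, with DMSO vehicle plates as background controls.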
KB-V1 cytotox = kills drug-selected multidrug resistant KB-V1 cells | KB-V1 MDR cells viability, CellTiter-Glo, 72 h | Potency, µM (titrated, usually from 46.1 µM), actives largely listed as cytotoxic | actives 3.4% (n = 400,000) | AID 1347076; further: on the % scale 0 is the no-effect control and ±100 the full control effect; nearly all actives have a fitted effect of over 60% in size
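Readout: CellTiter-Glo luminescence, 10 min after addition. Cells: KB-V1 MDR subline, 72 h at 37 degrees C with compound. Analysis: corrected, normalized data fitted to concentration-effect curves.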
MCF10A rerep = DNA re-replication induction in MCF 10a cells; MCF 10A DNA re-replication, Hoechst nuclear intensity, 48 h; Potency, µM (doses to about 46.1 µM), for inactives: top-dose activity, positive = re-replication, most hits filed as activators; actives 2.9% (n = 350,000); further: % of control where 0% means no effect; nearly all actives have a fitted effect of over 50% in size
SW480 rereplic = inducers of DNA re-replication in SW480 colon cancer cells | SW480 DNA re-replication, Hoechst DNA content imaging, 48 h | Potency, µM (top dose mostly 46.1 µM), without a hit: at the highest dose re-replication activation, most hits filed as activators | actives 1.8% (n = 340,000) | AID 624297; further: % of control where 0% means no effect; nearly all actives have a fitted effect of over 55% in size
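Hoechst fluorescence of nuclei (405 nm excitation, 500-530 nm emission) measured by plate-scanning imager after 48 hr compound exposure at 37 C; re-replication scored as increased number of nuclei with elevated intensity.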
ELG1 DNA repair = inhibitors of ELG1-dependent DNA repair in HEK293T cells. HEK293T ELG1-luciferase reporter, luminescence, 16 h; DNA damage induced by 5-fluorouridine. Potency, µM (doses to about 46.1 µM), for the others: at the top dose activity change, negative = inhibition, hits mostly inhibitors. actives 2.3% (n = 330,000). AID 504467; further: on the % scale 0 is the no-effect control and ±100 the full control effect; nearly all actives have a fitted effect of over 55% in size
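DMSO vehicle served as the neutral condition. Each well held 2,000 cells given 5-fluorouridine plus compound; after 16 hr at 37 °C/5% CO2, ONE-Glo was added and luciferase measured 30 min later.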
An asterisk follows results filed as active; i = inactive; ? = inconclusive; / = no result given; [ ] = dose if it differs, or a comment. Most compounds without a hit are left out; they make up all but 8.1% or so of the library. The call rests on the fitted dose curve; in most records, active means well fitted curve in the direction sought with a large enough effect; inconclusive means small, poorly fitted or top-dose-only effect, or another doubt; inactive means no such curve, though single readings can be large; an effect the other way counts as inactive or inconclusive. Potency means the concentration at half of the fitted maximal effect.

SMILES | KB-3-1 tox | KB-V1 cytotox | MCF10A rerep | SW480 rereplic | ELG1 DNA repair
CCN(CC)C(=O)[C@H]1CC(CC(=O)NCCN2CCOCC2)C(=O)N2CCc3c([nH]c4ccc(OC)cc34)[C@]12C (stereo partly specified) | i | i | 2% | 1% | ?
O=C(NC1CCCCC1)N1CCCC(c2nc3ccccc3[nH]2)C1 (stereo unspecified) | i | 21µM* | -5% | -1% | -10%
Cc1ccc(Cn2ccc(NC(=O)c3noc4c3CCCCC4)n2)cc1 | ? | 5.2µM* | 18% | 5% | -4%
O=C(O)CC(NC(=O)OCc1ccccc1)c1ccc(Br)cc1 (stereo unspecified) | i | i | -2% | -2% | 3%
CCCn1c(=O)c(C(=O)NCCc2ccc(OC)c(OC)c2)c(O)c2ccccc21 | i | i | 1µM* | -4% | -30%
CCc1nc(N2CCN(C(=O)c3ccco3)CC2)c2oc3ccccc3c2n1 | i | 21µM* | ? | 12µM* | ?
COc1cccc(CN(C)C(=O)c2ccc(OCC(=O)Nc3cccc(C(F)(F)F)c3)c(OC)c2)c1 | ? | 4.1µM* | 16% | -4% | 15µM*
CCOC(=O)c1ccc(Nc2c(CC)c(C)nc3ncnn23)cc1 | i | 23µM* | ? | 1% | -3%
CCc1ccccc1NC(=O)CNC(=O)c1cn(Cc2ccccc2)nc1-c1cccnc1 | i | i | -1% | -7% | -9%
COc1ccc2c(c1)[C@@H]1[C@H](CO2)[C@H](c2ccccc2)[C@]2(C)C(=O)Nc3ccc(C)cc3C(=O)N12 | ? | ? | 1% | 11% | ?
CCCCCCCCCCn1ccc(=N)cc1 | 2.3µM* | ? | ? | 21µM* | ?
CC(C)COc1ccc(C(=O)Nc2scc(-c3ccc(Cl)cc3Cl)c2C(N)=O)cc1 | 3.3µM* | 3.7µM* | ? | 5% | -13%
O=C(NC1CCCCC1)C(c1cccnc1)N(C(=O)CCl)c1ccccc1Cl (stereo unspecified) | 10µM* | ? | 6% | ? | ?
CN(C)CCOc1cc(Cl)cc(Cl)c1 | i | i | -9% | 0% | ?
C/C(=N/NC(=O)COc1ccc(C(C)(C)C)cc1)c1ccc(N2CCOCC2)cc1 | ? | i | ? | 14% | /
COc1ccc(NC(=S)N(CCCN2CCCCCC2)Cc2cccs2)cc1 | i | i | -1% | -13% | -2%
COc1ccc(C)cc1NC(=O)CSc1nnc(-c2ccccn2)n1Cc1ccco1 | i | 12µM* | -1% | 0% | -20%
C=CCOC(=O)C1=C(C)NC(SC)=C(C#N)C1c1cccs1 (stereo unspecified) | 12µM* | 6.5µM* | ? | ? | -19%
CCC(C)c1ccccc1NC(=O)CN1CCN(C/C=C/c2ccccc2)CC1 (stereo unspecified) | i | i | 18% | 14% | -22%
CCCCn1c(SCC(=O)OC)nc2c1c(=O)n(C)c(=O)n2C | i | i | -2% | -7% | 0%
Cc1ccc(CCc2nnc(SCC(=O)Nc3cc(Cl)ccc3Cl)n2-c2ccccc2)o1 | i | 15µM* | ? | 11% | -16%
COc1ccc(N(C(=O)c2ccccc2C)S(=O)(=O)c2cccs2)cc1 | 0.82µM* | 1.3µM* | 1.2µM* | 2.6µM* | -23%
Cc1ccc(-c2cc(C(F)(F)F)n3nc(C(=O)Nc4ccon4)cc3n2)cc1C | i | i | ? | ? | 2%
CCN(CC)C(=O)c1cccc(NC(=O)c2ccccc2OCc2c(C)noc2C)c1 | i | i | -2% | -5% | -6%
O=C(Nc1ccc(CN2CCCCC2)cc1)Nc1ccc(Br)cc1Cl | 13µM* | ? | 16µM* | ? | 9%
SMILES | KB-3-1 tox | KB-V1 cytotox | MCF10A rerep | SW480 rereplic | ELG1 DNA repair
Cc1ccc(Nc2c(-c3ccc(N4CCOCC4)cc3)nc3ncccn23)c(C)c1 | ? | i | -2% | -2% | 12µM*
CCOC(=O)c1c(-c2ncc(C(F)(F)F)cc2Cl)noc1C | i | i | -20% | ? | -8%
CCCCCCSc1ccc([C@@H]2[C@H]3C(=O)N(C)C(=O)[C@H]3[C@]3(C(=O)OC)CCCCN23)cc1OC | i | i | 15µM* | 0% | ?
Cc1cnc2ccc(I)cc2c1/C=C/c1ccc(N(C)C)cc1 | 12µM* | ? | / | / | /
O=C(Nc1nc2ccccc2n1CCN1CCOCC1)c1ccccc1 | i | i | 0% | -1% | ?
CCCC(=O)NCCCCNC(=O)CCC | i | i | -1% | -8% | -5%
O=C(NCCC1=CCCCC1)C1CCN(S(=O)(=O)c2ccc(Br)s2)CC1 | i | 16µM* | ? | 1% | -21%
CCCCN(CC)C(=O)c1cc2cc3ccc(Cl)cc3nc2o1 | i | i | -2% | 1% | ?
CSc1cccc(NC(=O)/C=C/c2ccc(Cl)cc2)c1 | ? | 15µM* | 16% | 0% | ?
CCOC(=O)N1CCC(N2CCN(Cc3ccc(C)o3)C(CCO)C2)CC1 (stereo unspecified) | i | i | 19% | -16% | 18%
CC1CC(NC(=O)c2c(O)nc3ccccn3c2=O)CC(C)(C)C1 (stereo unspecified) | i | 21µM* | -4% | -4% | /
Cc1ccc(NC(=O)c2cc(N3CCOCC3)nc3ccccc23)cc1 | i | i | -4% | 2% | 15µM*
CC(C)OC(=O)c1c(NC(=O)c2cccs2)sc2c1CCCC2 | i | i | 16µM* | 10% | 1%
Cc1cc(C)c(S(=O)(=O)Nc2ccc(O)cc2)c(C)c1 | i | ? | 5% | 6% | ?
NC(=S)N/N=C1\CCOc2ccc(Cl)cc21 | ? | ? | 1% | -35% | 21µM*
COc1ccc(N2C(=O)CCC2(C#N)c2ccc(OC)cc2)cc1 (stereo unspecified) | i | i | -2% | 0% | -5%
CCOc1ccccc1-n1c(SCC(=O)N2CCCc3ccccc32)nnc1-c1cccnc1 | i | 7.3µM* | ? | -73% | -2%
Cc1cc(Cl)ccc1NC(=O)C(=O)NCc1ccco1 | i | i | / | / | /
CN(C)c1cc[n+](CC(=O)c2ccc(OC(F)F)cc2)cc1 | 18µM* | i | 15% | -7% | ?
Cn1ncc(N=Cc2c(O)ccc3ccccc23)c1C(=O)N1CCOCC1 | i | i | -3% | 1%[9.22 µM] | /
O=C(CCN1CCN(CC(=O)Nc2ccccc2Cl)CC1)Nc1ccccc1F | i | i | 26% | 5% | ?
CC(=O)Nc1ccc(NC(=O)c2ccc(CN3CCc4ccccc4C3)cc2)cc1 | i | i | 2% | -11% | 5%
